Consider 21 compounds from PubChem BioAssay (NCATS).

Inconclusive results are not listed. Calls of active or inactive are those of the source. Calls come from the whole dose curve; as a rule, active = well fitted inhibition curve with a large enough effect; inconclusive = small, poorly fitted or top-dose-only effect; inactive = no such curve, though single readings can be large or run the other way.

One experiment relates to Zika virus NS2B-NS3 protease (linked). Description: 384 well plate NINDS AMC confirmatory qHTS for Zika virus inhibitors (AID 1347163). Note: nearly all actives have a fitted effect of over 50% in size. Note: potency is the fitted concentration of half-maximal effect. Particulars: Recombinant NS2B-NS3 protease, Ac-VKTGKR-AMC fluorescence; series mostly up to 1 mM. The procedure, abridged: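 Fluorescence at 355/460 nm was read after 25 minutes of cleavage of 30 microM Ac-VKTGKR-AMC at room temperature, in the dark. Before substrate addition, compounds (up to 1 mM final) sat ~15 minutes with 5, 30 or 60 nM linked protease. Signals were normalized to no-enzyme and no-inhibitor wells.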
(In general: In qHTS, concentration-response curves come from the screen itself.)
For `O=C(O)c1c(Br)c(Br)c(Br)c(Br)c1C1c2ccc(O)cc2Oc2cc(O)ccc21`, the Potency is 14.1 µM (active). Same read-out and setting: for `CC(C)(C)c1ccc(S(=O)(=O)c2cnc(SCC(=O)Nc3ccc4c(c3)OCCO4)[nH]c2=O)cc1` the value was 316 µM (active).

As for `Cc1c(C2(c3cc(C(C)C)c(O)c(Br)c3C)OS(=O)(=O)c3ccccc32)cc(C(C)C)c(O)c1Br`, the Potency was 126 µM (active).

`Cc1ccc2nc(-c3ccc(N=Nc4cc(S(=O)(=O)O)c5ccccc5c4O)cc3)sc2c1S(=O)(=O)O`: the Potency entry is “inactive”. Still for that read-out and setting: as for `Cc1ccc(-c2cc(C(F)(F)F)c(C#N)c(SCC(=O)O)n2)cc1`, the figure is 141 µM (active). On the same count and under the same terms, as for `CCS(=O)(=O)c1cccc(C(=O)Nc2ccc(-c3nc4ccccc4s3)c(O)c2)c1`, the entry is “inactive”. For `O=C1c2ccc(O)c(O)c2C(=O)c2c(O)ccc(O)c21`, the Potency was 31.6 µM (active).

On to `Cc1ccc(NC(=O)c2ccc3c(O)c(S(=O)(=O)c4ccccc4)c(=O)[nH]c3c2)cc1Cl`, for which the Potency is 282 µM (active). With `Nc1c(N=Nc2ccc([N+](=O)[O-])cc2)c(S(=O)(=O)O)cc2cc(S(=O)(=O)O)c(/C=C/c3ccccc3)c(O)c12`, the Potency is 79.4 µM (active). On the same count and under the same terms, for `COC(=O)c1ccc([C@H]2Nc3ccc(S(=O)(=O)Nc4cccc(C)c4)cc3[C@H]3C=CC[C@H]32)cc1` the value was 141 µM (active). Still for that read-out and setting: for `COc1ccc(NS(=O)(=O)c2ccc3c(c2)[C@H]2C=CC[C@H]2[C@@H](c2ccc(C(=O)O)cc2)N3)cc1` the value was 79.4 µM (active).

A further experiment has as its system Zika virus NS2B-NS3 protease (linked construct). Description: 384 well plate NINDS Rhodamine confirmatory qHTS for Zika virus inhibitors (AID 1347164). Note: nearly all actives have a fitted effect of over 65% in size. Note: potency is the fitted concentration of half-maximal effect. The following applies: rhodamine-110 peptide substrate fluorescence; series mostly up to 1 mM. The method, boiled down: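 Linked NS2B-NS3 protease (final 5, 30 or 60 nM) preincubated ~15 minutes with compounds, then 10 microM Ac-LKRR-Rhodamine 110 added. Fluorescence (485/538 nm) read after 25 minutes at room temperature, normalized to no-enzyme and no-inhibitor controls.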
Regarding `O=c1c(O)cc(C2Oc3cc(O)cc(O)c3CC2O)cc2c(C3Oc4cc(O)cc(O)c4CC3O)cc(O)c(O)c12` (stereo not drawn), the Potency result is “inactive”.

Consider `COc1cc(-c2ccc(N=Nc3ccc4c(S(=O)(=O)O)cc(S(=O)(=O)O)c(N)c4c3O)c(OC)c2)ccc1N=Nc1ccc2c(S(=O)(=O)O)cc(S(=O)(=O)O)c(N)c2c1O`, for which the Potency entry was “inactive”.

For `O=C(Nc1ccc(C(=O)Nc2ccc(C(=O)Nc3ccc(S(=O)(=O)O)c4cc(S(=O)(=O)O)cc(S(=O)(=O)O)c34)cc2)cc1)Nc1ccc(C(=O)Nc2ccc(C(=O)Nc3ccc(S(=O)(=O)O)c4cc(S(=O)(=O)O)cc(S(=O)(=O)O)c34)cc2)cc1`, the Potency is 2.51 µM (active). Regarding `O=C(O)c1ccccc1-c1c2cc(I)c(=O)c(I)c-2oc2c(I)c(O)c(I)cc12`, the Potency result is “inactive”. On the same count and under the same terms, for `CC(C)c1ccc(NC(=O)c2ccc3c(O)c(S(=O)(=O)c4ccccc4)c(=O)[nH]c3c2)cc1` the value was 28.2 µM (active); for `O=C(OC1Cc2c(O)cc(O)cc2OC1c1cc(O)c(=O)c2c(O)c(O)cc(C3Oc4cc(O)cc(O)c4CC3OC(=O)c3cc(O)c(O)c(O)c3)c2c1)c1cc(O)c(O)c(O)c1` (stereo not drawn), “inactive”; for `CC(C)(C)c1ccc(S(=O)(=O)c2cnc(SCC(=O)Nc3ccc4c(c3)OCCO4)[nH]c2=O)cc1`, 31.6 µM (active). Same read-out and setting: for `CCOC(=O)c1ccc(N2C(=O)c3n[nH]c(-c4cccs4)c3C2c2ccc(Cl)cc2Cl)cc1` (stereo not drawn) the value was 44.7 µM (active). Consider `Cc1c(C2(c3cc(C(C)C)c(O)c(Br)c3C)OS(=O)(=O)c3ccccc32)cc(C(C)C)c(O)c1Br`, for which the Potency was 17.8 µM (active).

In the case of `Cc1ccc2nc(-c3ccc(N=Nc4cc(S(=O)(=O)O)c5ccccc5c4O)cc3)sc2c1S(=O)(=O)O`, the Potency is 15.8 µM (active). Take `Cc1ccc(-c2cc(C(F)(F)F)c(C#N)c(SCC(=O)O)n2)cc1`: the Potency is 126 µM (active). As for `CCS(=O)(=O)c1cccc(C(=O)Nc2ccc(-c3nc4ccccc4s3)c(O)c2)c1`, the Potency is 14.1 µM (active).

For the compound `O=C1c2ccc(O)c(O)c2C(=O)c2c(O)ccc(O)c21`, the Potency result is “inactive”. Turning to `Cc1ccc(NC(=O)c2ccc3c(O)c(S(=O)(=O)c4ccccc4)c(=O)[nH]c3c2)cc1Cl`, the Potency was 44.7 µM (active). Turning to `Nc1c(N=Nc2ccc([N+](=O)[O-])cc2)c(S(=O)(=O)O)cc2cc(S(=O)(=O)O)c(/C=C/c3ccccc3)c(O)c12`, the Potency was 14.1 µM (active). Still for that read-out and setting: for `COC(=O)c1ccc([C@H]2Nc3ccc(S(=O)(=O)Nc4cccc(C)c4)cc3[C@H]3C=CC[C@H]32)cc1` the value was 158 µM (active); for `COc1ccc(NS(=O)(=O)c2ccc3c(c2)[C@H]2C=CC[C@H]2[C@@H](c2ccc(C(=O)O)cc2)N3)cc1`, 20 µM (active).

System in a further experiment: not listed separately
Description: Tertiary RLuc qRT-PCR qHTS assay for Zika virus inhibitors (AID 1347169). Note: top concentration of the series differs between compounds; nearly all actives have a fitted effect of over 55% in size. Particulars: infected Vero cells, reporter luminescence, 48-72 h; series mostly up to 1.74 µM. The method, boiled down:
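Vero cells (1,000/well) infected with recombinant ZIKV-RLuc (Cambodian) at MOI 1-2 after compound addition, 48-72 hrs at 37 degrees C. Live-cell Renilla luciferase substrate added; luminescence read after 1-1.5 hrs.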
(Quantitative PCR measures a nucleic acid by following its amplification.)
Consider `N#C/C(=C\c1ccc(-c2cc(Cl)ccc2Cl)o1)C(=O)Nc1ccccc1C(=O)O`, for which the Potency entry was “inactive”. Still for that read-out and setting: for `N#C/C(=C\c1ccc(-c2ccc(Cl)c(C(=O)O)c2)o1)c1nc2ccccc2[nH]1` the value was “inactive”; for `COc1cc(-c2ccc(N=Nc3ccc4c(S(=O)(=O)O)cc(S(=O)(=O)O)c(N)c4c3O)c(OC)c2)ccc1N=Nc1ccc2c(S(=O)(=O)O)cc(S(=O)(=O)O)c(N)c2c1O`, “inactive”. The same measure, in the same setting: as for `O=C(Nc1ccc(C(=O)Nc2ccc(C(=O)Nc3ccc(S(=O)(=O)O)c4cc(S(=O)(=O)O)cc(S(=O)(=O)O)c34)cc2)cc1)Nc1ccc(C(=O)Nc2ccc(C(=O)Nc3ccc(S(=O)(=O)O)c4cc(S(=O)(=O)O)cc(S(=O)(=O)O)c34)cc2)cc1`, the entry is “inactive”.

`O=C(O)c1ccccc1-c1c2cc(I)c(=O)c(I)c-2oc2c(I)c(O)c(I)cc12`: the Potency entry is “inactive”.

Turning to `CC(C)(C)c1ccc(S(=O)(=O)c2cnc(SCC(=O)Nc3ccc4c(c3)OCCO4)[nH]c2=O)cc1`, the Potency entry was “inactive”. In the case of `Cc1ccc2nc(-c3ccc(N=Nc4cc(S(=O)(=O)O)c5ccccc5c4O)cc3)sc2c1S(=O)(=O)O`, the Potency result is “inactive”. On the same count and under the same terms, for `CCS(=O)(=O)c1cccc(C(=O)Nc2ccc(-c3nc4ccccc4s3)c(O)c2)c1` the value was “inactive”; for `COc1ccc2c(c1)Oc1nc(-c3ccc(C)s3)nc(SCC(=O)Nc3cccc(C(=O)O)c3)c1C2`, “inactive”; for `COC(=O)c1ccc([C@H]2Nc3ccc(S(=O)(=O)Nc4cccc(C)c4)cc3[C@H]3C=CC[C@H]32)cc1`, “inactive”.
